Assay outcomes (PubChem)
Shown are actives, neighbours in structure and some others; about 4.8% of the full set was active somewhere.
hgDAF-12 ag: hgDAF-12 agonism, primary luciferase screen. HEK293 GAL4-hgDAF12 UAS-luciferase reporter, agonist luminescence; normalized to butyrate control. activation, % at 6.8 µM. 370,000 compounds, 1.8% hits;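 active means activation above a cutoff set at the mean of all screened compounds plus 3 SD, cut at about 10% in these data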;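 further: 0% = DMSO wells and 100% = sodium butyrate wells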
hcDAF-12 act: activators of H. contortus DAF-12 nuclear receptor; 370,000 compounds, 1.4% hits; activation, % at 6.8 µM; HEK293 hcDAF-12 lit1-tk-luc reporter, luminescence; 0% DMSO, 100% Δ7-dafachronic acid;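 active means activation above the mean of all tested compounds plus 3 SD, cut at about 5.5% in these data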;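 further: 100% = response to 3 µM Δ7-dafachronic acid high control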
DAX1 inh-1: NR0B1 (DAX1) inhibition | inhibition, % at 6.75 µM | 340,000 compounds, 0.99% hits | HEK293 Gal4-DAX1 luciferase reporter, luminescence;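 active means inhibition above the mean over all tested compounds plus 3 SD, cut at about 4.2% in these data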;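 further: 0% = DAX1-transfected cells with DMSO and 100% = empty-vector control cells with DMSO; inhibition shows as a rise in luminescence from relieved DAX1 repression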
Target sequence (P51843 207-470 limits assumed): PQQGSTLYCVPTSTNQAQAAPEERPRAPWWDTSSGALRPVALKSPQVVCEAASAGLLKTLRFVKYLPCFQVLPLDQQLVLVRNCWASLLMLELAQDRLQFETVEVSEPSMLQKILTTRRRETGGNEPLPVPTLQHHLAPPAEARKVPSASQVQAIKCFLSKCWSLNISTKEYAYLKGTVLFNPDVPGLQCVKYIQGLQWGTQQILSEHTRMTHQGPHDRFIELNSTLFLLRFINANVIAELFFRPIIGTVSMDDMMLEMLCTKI
DAX1 inh-2: DAX1 (NR0B1) inhibition, primary screen; 370,000 compounds, 1.1% hits; inhibition, % at 6.8 µM; HEK293T StAR-luciferase reporter, SF-1/DAX-1 repression relief; AID 652010;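 active means inhibition above the mean over all tested compounds plus 3 SD, cut at about 3.6% in these data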;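 further: 0% = DAX-1 cells with DMSO and 100% = cells lacking DAX-1 with DMSO; higher inhibition means more luminescence from relief of DAX-1 repression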
ssDAF12 agonist: activators of S. stercoralis DAF-12 nuclear receptor; HEK293 ssDAF-12/GRIP1 lit1-tk-luc reporter, luminescence; % of 3 µM dafachronic acid response; activation, % at 6.8 µM; 370,000 compounds, 1% hits; AID 652126;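 active means activation above the mean over all tested compounds plus 3 SD, cut at about 0.9% in these data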;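 further: 0% = DMSO-only wells and 100% = 3 µM delta7-dafachronic acid wells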
SMARCA2 activ: increases SMARCA2 function in MMTV reporter cells; MG213 cells, MMTV-luciferase reporter, dexamethasone, overnight; activation, % at 9.1 µM; 370,000 compounds, 1% hits; AID 652017; in the data active means activation above about 7.8%;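 further: 0% = vehicle wells and 100% = reference activator wells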
DAX1 inh confirm: confirmation of human DAX1 (NR0B1) inhibitors; shares compounds with DAX1 inh-2; HEK293T StAR-promoter luciferase reporter, SF-1/DAX-1 repression; inhibition, % at 6.8 µM; 2,400 compounds, 87% hits; AID 652134;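 active means inhibition above the average of every tested compound plus 3 SD, cut at about 3.8% in these data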;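 further: 0% = DAX-1 cells with DMSO and 100% = no DAX-1 control cells with DMSO; active compounds raise luminescence by relieving repression of the StAR reporter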
SF1 AF2mut Luc: counter-screen for DAX1 inhibitors: nonselective inhibitors with SF-1 AF2 mutant. shares compounds with DAX1 inh-2. HEK293 StAR-luciferase, luminescence. inhibition, % at 6.8 µM. 2,400 compounds, 78% hits. AID 652136;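 active means inhibition above the mean of all tested compounds plus 3 SD, cut at about 3% in these data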;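 further: 0% = DAX-1 transfected cells with DMSO and 100% = cells without DAX-1 with DMSO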
SMARCA2 act conf: SMARCA2 activation, confirmation screen | activation, % at 9.1 µM | shares compounds with SMARCA2 activ | 3,500 compounds, 30% hits | MG213 cells, MMTV-luciferase with dexamethasone, luminescence, overnight; MG213 cells expressing E1A, Rb sequestered; DMSO wells 0%, reference activator 100%;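 active means activation above its plate's cutoff, the mean activation of tested wells plus 3 SD, cut at about 7.9% in these data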
VP16 Luc act: GAL4-VP16 reporter activation counter-screen; shares compounds with SMARCA2 activ; HEK293 GAL4-VP16 pG5luc reporter, luciferase luminescence; scaled: DMSO wells 0%, SAHA wells 100%; activation, % at 9.1 µM; 3,500 compounds, 41% hits; AID 686939;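 active means activation above the solvent-only control well mean plus 3 SD, averaged across control plates, cut at about 5.2% in these data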
LXR ag: counter-screen for hcDAF-12 agonists: agonists of human LXR-beta | AID 743027 | 3,400 tested, under 10 active | activation, % at 6.8 µM | shares compounds with hcDAF-12 act | HEK293 Gal4-LXR tk-luc reporter, luminescence, 24 h; normalized: DMSO 0%, positive control 100%;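 active means mean percent activation of the reporter above a cutoff set as the average over tested compounds plus their standard deviation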
Target sequence (P55055 whole entry, looked up, the tested form may be a part): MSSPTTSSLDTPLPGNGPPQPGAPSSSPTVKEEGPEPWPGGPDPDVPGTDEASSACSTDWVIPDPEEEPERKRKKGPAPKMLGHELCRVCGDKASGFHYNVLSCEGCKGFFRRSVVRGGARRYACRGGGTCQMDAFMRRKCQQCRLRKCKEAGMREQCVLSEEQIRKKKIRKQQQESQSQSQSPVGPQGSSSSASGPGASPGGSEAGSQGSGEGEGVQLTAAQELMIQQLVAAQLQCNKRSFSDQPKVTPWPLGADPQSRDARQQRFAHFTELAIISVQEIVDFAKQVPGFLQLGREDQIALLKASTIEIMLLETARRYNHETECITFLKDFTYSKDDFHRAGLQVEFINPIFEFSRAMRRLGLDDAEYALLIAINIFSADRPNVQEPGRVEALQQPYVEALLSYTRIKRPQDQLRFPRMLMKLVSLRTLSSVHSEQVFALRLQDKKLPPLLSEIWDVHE
hcDAF12 conf: hcDAF-12 agonism, confirmation assay; shares compounds with hcDAF-12 act; HEK293 hcDAF-12 lit1-tk-luc reporter, luminescence; % of Δ7-dafachronic acid response; activation, % at 6.8 µM; 3,400 compounds, 61% hits; AID 743032;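 active means mean activation across triplicate tests above the threshold derived from the earlier primary screen, cut at about 5.5% in these data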;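 further: 0% = DMSO only wells and 100% = 3 µM Δ7-dafachronic acid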
hgDAF12 ag: hgDAF-12 agonism, confirmation assay; shares compounds with hgDAF-12 ag; HEK293 GAL4-hgDAF12 luciferase reporter, agonist mode; percent of butyrate response; activation, % at 6.8 µM; 3,300 compounds, 80% hits;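 active means mean activation over triplicate wells above the hit cutoff derived from the earlier primary screen, cut at about 11% in these data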;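 further: 0% = DMSO low control and 100% = 2 mM sodium butyrate high control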
LXR ag 2: activates human LXR-beta, counter-screen for DAF-12 agonists; 3,300 tested, under 10 active; HEK293 Gal4-LXR luciferase reporter, 24 h; activation, % at 6.8 µM; shares compounds with hgDAF-12 ag; AID 743051;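 active means mean activation of the triplicate above a set limit carried over from the primary screen, none filed active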
Starred values were filed as active, the others as inactive.

COc1ccc(OC)c(S(=O)(=O)N2CCC(C(=O)NCc3cccs3)CC2)c1 was read as hgDAF-12 ag -1, hcDAF-12 act -2, DAX1 inh-2 1, ssDAF12 agonist -1 and SMARCA2 activ -5.
`C/C(=N\Nc1nccnc1Cl)c1ccc(F)cc1` gave hgDAF-12 ag 20*, hcDAF-12 act 4, DAX1 inh-1 2, DAX1 inh-2 9.6*, ssDAF12 agonist 1.5*, SMARCA2 activ 8.9*, DAX1 inh confirm 6.5*, SF1 AF2mut Luc 4.2*, SMARCA2 act conf 10*, VP16 Luc act 12*, hgDAF12 ag 11* and LXR ag 2 0.
CCc1nc2c(OCC(=O)c3ccc(Cl)cc3Cl)cccn2c1N(C)C(=O)COc1ccccc1 was read as hgDAF-12 ag 0, hcDAF-12 act 0, DAX1 inh-2 -1, ssDAF12 agonist -1 and SMARCA2 activ 0.
For COc1ccc(C(=O)Nc2cccc(OC)c2)cc1 the results were hgDAF-12 ag 16*, hcDAF-12 act 4, DAX1 inh-1 1, DAX1 inh-2 5.4*, ssDAF12 agonist 1.0*, SMARCA2 activ 0, DAX1 inh confirm 14*, SF1 AF2mut Luc 0, hgDAF12 ag 16* and LXR ag 2 1.
Screening CCOC(=O)C1=CCN(S(=O)(=O)c2ccccc2Cl)C1c1cccc(C)c1 (stereo not drawn) returned hgDAF-12 ag -1, hcDAF-12 act -2, DAX1 inh-2 0, ssDAF12 agonist -1 and SMARCA2 activ -1.
CN(C)/C(=N\S(=O)(=O)c1ccccc1)c1ccccc1 was read as hgDAF-12 ag 0, hcDAF-12 act 0, DAX1 inh-1 1, DAX1 inh-2 0, ssDAF12 agonist -1 and SMARCA2 activ 0.
`Cc1ccc2nc(NC(=O)c3ccc4ncsc4c3)sc2c1` gave hgDAF-12 ag 15*, hcDAF-12 act 4, DAX1 inh-1 0, DAX1 inh-2 6.2*, ssDAF12 agonist 0, SMARCA2 activ -2, DAX1 inh confirm 11*, SF1 AF2mut Luc 7.1*, hgDAF12 ag 13* and LXR ag 2 1.
`O=C(NC1=NCCS1)c1cccc(OC(F)F)c1` gave hgDAF-12 ag 16*, hcDAF-12 act 1, DAX1 inh-1 4.8*, DAX1 inh-2 5.0*, ssDAF12 agonist 0, SMARCA2 activ 1, DAX1 inh confirm 14*, SF1 AF2mut Luc 9.6*, hgDAF12 ag 14* and LXR ag 2 1.
Screening CCN(CC)c1ccc(NC(=O)c2cccnc2)cc1 returned hgDAF-12 ag 4, hcDAF-12 act 1, DAX1 inh-1 0, DAX1 inh-2 1, ssDAF12 agonist -1 and SMARCA2 activ -3.
`O=C(Nc1nc2ccccc2[nH]1)c1cc2ccccc2o1` gave hgDAF-12 ag 21*, hcDAF-12 act 14*, DAX1 inh-1 0, DAX1 inh-2 8.0*, ssDAF12 agonist 1, SMARCA2 activ 5, DAX1 inh confirm 9.4*, SF1 AF2mut Luc 7.6*, LXR ag 1, hcDAF12 conf 9.1*, hgDAF12 ag 19* and LXR ag 2 1.
CC[C@@H](CCCCCC#N)CCC(=O)N(c1ccccc1)c1ccccc1 was read as hgDAF-12 ag -6, hcDAF-12 act -4, DAX1 inh-2 -2, ssDAF12 agonist -2 and SMARCA2 activ -6.
Screening COc1ccc(C)cc1-n1c(SCC(=O)N2CCOCC2)nc2ccccc2c1=O returned hgDAF-12 ag 2, hcDAF-12 act 1, DAX1 inh-1 0, DAX1 inh-2 1, ssDAF12 agonist -1 and SMARCA2 activ 1.
O=C1C=C(c2ccc3c(c2)OCO3)C[C@@H](c2ccc(Cl)cc2)C1 was read as hgDAF-12 ag -1, hcDAF-12 act 0, DAX1 inh-1 1, DAX1 inh-2 0, ssDAF12 agonist -2 and SMARCA2 activ -2.
Screening CCNC(=S)NNC(=O)c1cc(-c2ccc(OC)cc2)nc2ccccc12 returned hgDAF-12 ag 18*, hcDAF-12 act 5, DAX1 inh-1 -3, DAX1 inh-2 5.5*, ssDAF12 agonist 1, SMARCA2 activ 2, DAX1 inh confirm 15*, SF1 AF2mut Luc 8.8*, hgDAF12 ag 18* and LXR ag 2 1.
For CCOC(=O)c1ccc(N/C=C/C(=O)c2ccco2)cc1 the results were hgDAF-12 ag 15*, hcDAF-12 act 3, DAX1 inh-1 2, DAX1 inh-2 4.7*, ssDAF12 agonist 0, SMARCA2 activ 3, DAX1 inh confirm 12*, SF1 AF2mut Luc 7.1*, hgDAF12 ag 17* and LXR ag 2 1.
Screening CN(/N=C/c1cccnc1)c1cnc2ccccc2n1 returned hgDAF-12 ag 20*, hcDAF-12 act 12*, DAX1 inh-1 2, DAX1 inh-2 7.3*, ssDAF12 agonist 4.2*, SMARCA2 activ 9.0*, DAX1 inh confirm 11*, SF1 AF2mut Luc 5.8*, SMARCA2 act conf 19*, VP16 Luc act 11*, LXR ag 1, hcDAF12 conf 10*, hgDAF12 ag 17* and LXR ag 2 1.
c1ccc2c(c1)CCCN2Cc1nnnn1CC1CCCO1 (stereo not drawn) was read as hgDAF-12 ag 3, hcDAF-12 act 5, DAX1 inh-1 -2, DAX1 inh-2 0, ssDAF12 agonist 0 and SMARCA2 activ -2.
